Most compounds without a hit are left out; they make up all but 7.5% or so of the library.
NPC1 prom act – NPC1 promoter activation | Huh7 NPC1 promoter luciferase reporter, 24 h | Potency, µM (highest dose often 9.22 µM), without a hit: at the top dose activation, actives largely listed as activators | 320,000 tested, 2.4% active | AID 485313; further: % of control where 0% means no effect; nearly all actives have a fitted effect of over 60% in size
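Stably transfected Huh7 (NPC1 promoter→luciferase), 1500 cells/well in Opti-MEM + 10% FBS, 2 h settle, then compound 24 h at 37 °C. Luminescence after 10 min with Amplite reagent.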
FLuc counter – firefly luciferase modulation, counter-screen for miR-21 project; P08659; purified FLuc, Km substrates, luminescence inhibition; Potency, µM (series often up to 57.5 µM), inactives show top-dose activity change, negative = inhibition, hits mostly inhibitors; 360,000 tested, 6.9% active; AID 588342;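 further: plate controls were vehicle for no effect and reference inhibitor for full effect; nearly all actives have a fitted effect of over 55% in size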
Target sequence (P08659 whole entry, looked up): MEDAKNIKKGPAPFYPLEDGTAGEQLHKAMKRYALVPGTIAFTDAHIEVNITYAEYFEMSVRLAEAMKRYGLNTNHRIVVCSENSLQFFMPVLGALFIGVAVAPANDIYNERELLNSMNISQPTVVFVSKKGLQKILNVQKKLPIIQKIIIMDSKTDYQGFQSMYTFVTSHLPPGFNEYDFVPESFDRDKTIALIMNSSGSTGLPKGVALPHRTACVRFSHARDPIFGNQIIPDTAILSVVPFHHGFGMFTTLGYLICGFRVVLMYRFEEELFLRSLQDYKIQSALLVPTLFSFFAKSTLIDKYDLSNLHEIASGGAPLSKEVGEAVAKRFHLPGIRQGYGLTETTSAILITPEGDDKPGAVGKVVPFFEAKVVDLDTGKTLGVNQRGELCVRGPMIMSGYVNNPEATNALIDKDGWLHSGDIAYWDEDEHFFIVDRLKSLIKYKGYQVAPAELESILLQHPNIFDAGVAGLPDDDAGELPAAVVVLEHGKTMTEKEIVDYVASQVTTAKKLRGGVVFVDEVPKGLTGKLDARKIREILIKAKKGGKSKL
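Purified P. pyralis luciferase (10nM final) with 10uM D-luciferin and 10uM ATP (Km levels) in 50mM Tris acetate pH 7.5, 10mM Mg acetate, 0.01% Tween-20, 0.05% BSA; qHTS 6-point titration, ~60 µM downward; luminescence read.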
Rab9 promoter act – Rab9 promoter activation. 320,000 tested, 2.8% active. Huh7 Rab9 promoter-luciferase reporter, luminescence, 24 h. Potency, µM (doses to about 9.22 µM), for inactives: at the highest dose activation, negative = inhibition, most hits filed as activators; further: % of control where 0% means no effect; nearly all actives have a fitted effect of over 60% in size
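Huh7 cells stably carrying Rab9 promoter–luciferase reporter, plated 1500 cells/well, compound added after 2 h and incubated 24 h at 37 °C; luciferase luminescence then read after 10 min with detection reagent.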
Luc counter – blocks Kinase-Glo luciferase, a counter-screen artifact. Q27757. 200,000 tested, 0.28% active. Kinase-Glo luciferase, ATP luminescence, 8 min. Potency, µM (titrated, usually from 38.3 µM), inactives show top-dose activity change, negative = inhibition, actives largely listed as inhibitors; further: on the % scale 0 is the no-effect control and ±100 the full control effect; nearly all actives have a fitted effect of over 60% in size
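Compounds were added to a substrate mix at pH 7.2 (50 mM imidazole, 10 uM ATP, within the enzyme's linear range), followed by Kinase-Glo detection reagent; luminescence was measured after 8 minutes at ambient temperature.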
SMN2 splice enh – enhancers of SMN2 splice variant expression. HEK293 SMN2-luciferase splicing reporter, luminescence, 30-36 h. AID 1458. Potency, µM (doses to about 46.1 µM), for the others: top-dose activity change, positive = activation, actives largely listed as activators. 210,000 tested, 2.8% active; further: % of control where 0% means no effect; nearly all actives have a fitted effect of over 55% in size
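HEK293 cells carry an SMN2 […]–luciferase reporter in which exon 7 inclusion puts luciferase in frame. Cells were plated 10-12 h before compound addition, then incubated 30-36 h at 37C. ONE-Glo luminescence was read; sodium butyrate at 4.5 mM final served as control.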
ELG1 genotox – induces genotoxicity in HEK293T cells with luciferase-tagged ELG1. HEK293T ELG1-luciferase reporter, luminescence, 16 h. Potency, µM (series often up to 46 µM), for the others: top-dose activity change, positive = activation, hits mostly activators. 330,000 tested, 1.3% active; further: % of control where 0% means no effect; nearly all actives have a fitted effect of over 60% in size
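Reporter readout depends on ELG1 protein level, which increases with genetic stress. After 16 hr compound exposure at 37 °C, luciferase activity was quantified using ONE-Glo.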
Active calls of the source: *; ? = inconclusive; nt = not tested or not shown; [ ] = another dose, or the depositor's remark. The call rests on the fitted dose curve; in most records, active means well fitted curve in the direction sought with a large enough effect; inconclusive means small, poorly fitted or top-dose-only effect, or another doubt; inactive means no such curve, though single readings can be large; an effect the other way counts as inactive or inconclusive. Potency means the concentration at half of the fitted maximal effect.

SMILES	NPC1 prom act	FLuc counter	Rab9 promoter act	Luc counter	SMN2 splice enh	ELG1 genotox
CC(C)c1ccc2nc3sc(C(=O)N4CCc5ccccc5C4)c(N)c3cc2c1	13%	17µM*	17%	-2%	16%	21%
CC(C)Cn1c(SC(C)C(=O)Nc2ccc(N3CCOCC3)cc2)nc2ccccc21 (stereo unspecified)	-3%	?	-2%	1%	-6%	2%
Brc1cccc(-c2nnn3c2nc(NCc2ccc4c(c2)OCO4)c2ccccc23)c1	nt	-8%	nt	nt	14µM*	nt
O=C(COc1ccccc1)NC1CCCCCCC1	20%	-17%	18%	nt	nt	14%
CC(C)c1ccc(NC(=O)c2snc3ccc(Cl)cc23)cc1	2.5µM*	7.6µM*	2.2µM*	-1%	14µM*	?
CC(C)c1c(C(=O)N/N=C/c2ccc(C(F)(F)F)cc2)nnn1-c1nonc1N	0%	17µM*	-4%	nt	nt	6%
O=C(Nc1nncs1)c1cc2c(s1)CCC2	?	6.7µM*	2.8µM*	-4%	?	?
O=C(CCl)Nc1c(C(=O)Nc2ccc3c(c2)OCCO3)oc2ccccc12	4µM*	?	4µM*	nt	nt	?
O=C(CSc1nnc(-c2ccco2)o1)c1ccc[nH]1	?	?	2.2µM*	-4%	18µM*	?
COc1ccc2nc(N3CCN(C(=O)C4COc5ccccc5O4)CC3)sc2c1 (stereo unspecified)	2.8µM*	6µM*	2µM*	nt	nt	9%
Brc1ccc(/C=N/Nc2ccccn2)cc1	?	6.7µM*	3.5µM*	0%	nt	?
CCc1cc(=O)oc2c(C)c3c(cc12)CN(CCc1ccccc1OC)CO3	nt	-1%	nt	nt	-8%	nt
COc1ccc(S(=O)(=O)NCCc2csc3nc(-c4cccc(C)c4)nn23)cc1F	nt	-7%	nt	nt	nt	nt
O=C1c2sc3nc4n(c(=O)c3c2CCC1Br)CCCCC4 (stereo unspecified)	29%	19µM*	?	-6%	-4%	?
CCC(C)NC(=O)CSc1nnc(-c2cc(-c3ccc(C)cc3)nc3ccccc23)n1N (stereo unspecified)	-1%	11µM*	0%	-5%	-5%	-5%
CN(c1cccc(Cl)c1)S(=O)(=O)c1cccc(C(=O)Nc2nc3ccccc3[nH]2)c1	1%	-17%	-4%	-1%	-96%	-15%
COc1ccc2oc(=O)c(C(=O)Nc3cccc(C(C)=O)c3)cc2c1	28%	4.8µM*	?	nt	nt	8%
C=C1CC[C@H](O)C/C1=C/C=C1\CCC[C@]2(C)C([C@H](C)CCCC(C)(C)O)CC[C@@H]12 (stereo partly specified)	nt	nt	nt	nt	-9%	nt
Brc1ccc(-c2cn3nc4c(nc3n2)CCCC4)cc1	0.1µM*	0.27µM*	0.28µM*	?	4µM*	?
Cc1ccc(NC2Sc3ccccc3NC2=O)cc1Cl (stereo unspecified)	0%	19µM*	0%	nt	nt	-1%
CC1CCc2sc(C(=O)N/N=C/c3ccc(O)cc3)cc2C1 (stereo unspecified)	0%	2.1µM*	-1%	nt	nt	15%
COc1ccc(-c2nc(-c3ccncc3)no2)cc1	0.5µM*	2.1µM*	0.56µM*	nt	nt	?
COc1ccc(-c2nc(Cn3c(SCc4cccc(Cl)c4)nc4ccncc43)c(C)o2)cc1	nt	-3%	nt	nt	18%	nt
CCc1ccccc1NC(=O)c1noc2c1CC(C(C)(C)C)CC2 (stereo unspecified)	nt	-6%	nt	nt	-20%	nt
CCOC(=O)C1CCCN(C(=O)CN2C(=O)/C(=C/c3ccc(OC)cc3)Oc3ccccc32)C1 (stereo unspecified)	0%	15µM*	-1%	-5%	-50%	-15%
SMILES	NPC1 prom act	FLuc counter	Rab9 promoter act	Luc counter	SMN2 splice enh	ELG1 genotox
COc1cc(SC)ccc1C(=O)NC(C)C	-3%	-4%	-4%	-1%	-2%	4%
CCOC(=O)c1c(C)[nH]c(/C(C)=N/O)c1C	17%	-15%	11%	-2%	-4%	-9%
COc1cccc(-c2ccc(SCC(=O)N3CCc4ccccc43)nn2)c1	-1%	21µM*	-3%	1%	25%	1%
O=C(O)c1ccc(N/N=C/c2cccc3nccnc23)cc1	?	6.7µM*	?	nt	nt	8%
CCC1CCc2sc(C(=O)NNC(=O)c3ccncc3)cc2C1 (stereo unspecified)	1%	17µM*	-4%	nt	nt	-1%
O=C(c1cc2ccccc2oc1=O)N(Cc1cccs1)C1CCS(=O)(=O)C1 (stereo unspecified)	30%	19µM*	?	-1%	17%	18µM*
Cc1ccc(O)c(NC(=O)CCSc2nc(-c3ccco3)cc(C(F)(F)F)n2)c1	nt	-3%	nt	nt	-8%	nt
CCOC(=O)COc1ccccc1C(=O)c1cnn(-c2ccccc2)c1	?	11µM*	?	nt	nt	?
O=C(Nc1cc(Cl)ccc1Cl)c1ccco1	-2%	-1%	2%	nt	nt	3%
CC(=O)Nc1ccc(OS(=O)(=O)c2ccccc2C)cc1	0%	0%	15%	-3%	nt	3%
CCOC(=O)c1ccc(NC(=O)CC2C(=O)N(c3cccc(OC)c3)C(=O)N2CCOC)cc1 (stereo unspecified)	-2%	-1%	-1%	-1%	4µM*	1%
Cc1ccc(NC(=O)Cn2nc(C)c3nn(-c4ccc(Cl)cc4)c(C)c3c2=O)cc1F	nt	-3%	nt	nt	nt	nt
COc1cccc(CNC(=O)c2cc3n(n2)CCCN(Cc2ccc(C)cc2)C3=O)c1OC	nt	-8%	nt	nt	nt	nt
Cc1cc(=O)[nH]c(N/N=C/c2cc(C)n(-c3ccccc3)c2C)n1	3.2µM*	7.6µM*	?	nt	nt	9.2µM*
Cc1nc2ccc3nc(NC(=O)c4ccc5c(c4)OCCO5)sc3c2s1	13%	?	19%	-2%	-2%	3%
COc1ccc2nc(NC(=O)c3cc(=O)c4ccccc4o3)sc2c1	nt	1.7µM*	nt	nt	21%	nt
O=C(O)c1ccc(N/N=C/C=C/c2ccccc2)cc1	0.32µM*	0.6µM*	0.25µM*	nt	nt	?
O=C(CSc1nnc(Nc2ccccc2)s1)Nc1ccc(S(=O)(=O)N2CCOCC2)cc1	0%	11µM*	2%	17%	-23%	-4%
CCOc1ccc(-c2nc(-c3ccccc3C)no2)cc1	0.63µM*	1.1µM*	0.45µM*	?	1.6µM*	0.73µM*
CCc1ccc(NC(=O)c2cc(-c3ccc(OC)cc3)on2)cc1	1%	0%	28%	3%	-7%	0%
Cc1cc(C)n(-c2ccc(C(=O)Nc3cccc(S(=O)(=O)N(C)C)c3)cc2)n1	-14%	?	-19%	4%	-66%	-7%
COc1ccc(-c2ccc(OC)c([C@H]3[C@H]4C=CC[C@@H](C)[C@@H]4C(=O)N3Cc3ccccc3)c2)cc1C	-8%	0%	-9%	nt	nt	4%
Cc1ccccc1CNC(=O)c1ccc2nc(SCc3ccc(F)cc3)n(C)c2c1	nt	-1%	nt	nt	0%	nt
CCCCNc1c(CN)cnc2cc(Cl)ccc12	nt	nt	nt	-4%[7.66 µM]	-16%[9.22 µM]	nt
CC(OC(=O)CCN=C1NS(=O)(=O)c2ccccc21)C(=O)Nc1ccc(F)c(F)c1F (stereo unspecified)	4%	2%	1%	nt	nt	-2%
CC1CCN(c2ccc(-c3cccs3)nn2)CC1	?	0.076µM*	1.4µM*	nt	nt	0.23µM*
